20 compounds from PubChem BioAssay can be followed below.

Values without a mark were called inactive. For some of these results: Measured potencies and affinities stand elsewhere. Calls of active or inactive are those of the source. Unless noted, the rule behind the calls is not given here.

A short description of test [1]: antimalarial activity against Dd2 strain (AID 2302;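 active = growth inhibition above 50% at the single 2 µM test dose, taken to imply half-maximal potency below 2 µM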;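 note: 0% = DMSO untreated growth and 100% = chloroquine plus artemisinin killed control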). To be noted: P. falciparum Dd2 in RBCs, LDH growth readout, 72 h; at 2 µM; stronger effect = higher value.
Test [2] is described as follows: HepG2 cytotoxicity, primary screen, cytotoxicity control for P. falciparum antimalarial project, cell-based, ATP luminescence (AID 2303;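 active = inhibition above 50%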;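 note: 0% = DMSO wells and 100% = digitonin-killed cells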). The following applies: HepG2 viability, 24-48 h, at 10 µM, stronger effect = higher value.
Test [3] deals with L-lactate dehydrogenase (Plasmodium falciparum (isolate CDC / Honduras)) (UniProt Q27743). The test is described as follows: PfLDH activity inhibition – cell lysate, 3D7 strain, counter-screen for P. falciparum growth inhibition project (AID 2304).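 Note: 0% = vehicle and 100% = reference inhibitor.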 To be noted: P. falciparum 3D7 crude extract, LDH APAD/NBT absorbance; at 2 µM; stronger effect = higher value. For orientation: A counterscreen serves to expose hits that act by an unwanted route or on another target.

Test [4] can be described thus: inhibition of 3D7 malaria parasite growth – strain 3D7 (AID 2306).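 Note: 0% = DMSO wells and 100% = chloroquine plus artemisinin control wells.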 The following applies: P. falciparum 3D7 erythrocytic growth, LDH absorbance, 72 h; at 2 µM; stronger effect = higher value.
Test [5] deals with Calcium-dependent protein kinase 1 (Plasmodium falciparum (isolate 3D7)) (UniProt P62344). The test is described as follows: PfCDPK1 kinase inhibitors, biochemical, TCAMS library (AID 1159585; cut-off not given, nearly all actives have IC50 up to about 0.98 µM;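 note: inhibitors leave more ATP so luminescence rises with inhibition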). To be noted: recombinant PfCDPK1, Kinase-Glo ATP depletion luminescence. (In general: Kinase-Glo measures the ATP left after a reaction by luminescence.)
The target of test [6] is Plasmodium falciparum protein kinase 6 (PK6, PF3D7_1337100) (UniProt Q8IDW1). The test is described as follows: PfPK6 kinase inhibitors, biochemical, TCAMS library (AID 1159586). The following applies: recombinant PfPK6, Kinase-Glo ATP depletion luminescence.
The target in test [7] is Protein kinase 7 (PK7), Plasmodium falciparum 3D7 (PF3D7_0213400) (UniProt Q7YTF7). The test is described as follows: inhibition of Plasmodium PK7 catalytic activity – biochemical, TCAMS antimalarial set, Kinase-Glo luminescence (AID 1159587). To be noted: recombinant PfPK7, Kinase-Glo ATP depletion luminescence.
The target of test [8] is Calcium-dependent protein kinase 4 (Plasmodium falciparum (isolate 3D7)) (UniProt Q8IBS5). The test is described as follows: PfCDPK4 kinase inhibitors, biochemical, TCAMS library (AID 1159588; cut-off not given, nearly all actives have IC50 up to about 0.91 µM). To be noted: recombinant PfCDPK4, Kinase-Glo ATP depletion luminescence.
Calcium-dependent protein kinase 4 (Plasmodium falciparum (isolate 3D7)), sequence (Q8IBS5 whole entry, looked up): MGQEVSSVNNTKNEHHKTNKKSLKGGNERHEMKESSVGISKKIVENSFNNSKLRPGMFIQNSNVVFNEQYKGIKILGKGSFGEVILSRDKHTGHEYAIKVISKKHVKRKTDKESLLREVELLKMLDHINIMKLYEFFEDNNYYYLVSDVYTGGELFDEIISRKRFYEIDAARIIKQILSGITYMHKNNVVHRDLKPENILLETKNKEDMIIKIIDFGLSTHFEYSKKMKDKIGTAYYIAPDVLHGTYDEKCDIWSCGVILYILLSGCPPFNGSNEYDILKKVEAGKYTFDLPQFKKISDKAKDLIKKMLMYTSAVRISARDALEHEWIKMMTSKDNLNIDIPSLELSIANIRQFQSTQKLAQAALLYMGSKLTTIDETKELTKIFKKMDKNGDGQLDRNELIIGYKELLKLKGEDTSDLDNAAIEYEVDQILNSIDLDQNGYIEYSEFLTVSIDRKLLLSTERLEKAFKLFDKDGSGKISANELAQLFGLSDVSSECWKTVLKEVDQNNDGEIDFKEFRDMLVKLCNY

Plasmodium falciparum protein kinase 6 (PK6, PF3D7_1337100), sequence (Q8IDW1 1-305): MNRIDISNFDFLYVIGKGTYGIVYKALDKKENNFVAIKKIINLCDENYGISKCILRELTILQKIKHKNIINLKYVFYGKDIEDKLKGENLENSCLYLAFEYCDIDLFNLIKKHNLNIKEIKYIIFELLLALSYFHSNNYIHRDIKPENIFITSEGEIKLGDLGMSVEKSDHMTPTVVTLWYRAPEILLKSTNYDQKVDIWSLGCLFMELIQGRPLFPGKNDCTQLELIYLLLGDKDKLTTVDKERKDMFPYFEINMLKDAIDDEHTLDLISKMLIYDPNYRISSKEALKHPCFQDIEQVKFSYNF
L-lactate dehydrogenase (Plasmodium falciparum (isolate CDC / Honduras)), sequence (Q27743 whole entry, looked up): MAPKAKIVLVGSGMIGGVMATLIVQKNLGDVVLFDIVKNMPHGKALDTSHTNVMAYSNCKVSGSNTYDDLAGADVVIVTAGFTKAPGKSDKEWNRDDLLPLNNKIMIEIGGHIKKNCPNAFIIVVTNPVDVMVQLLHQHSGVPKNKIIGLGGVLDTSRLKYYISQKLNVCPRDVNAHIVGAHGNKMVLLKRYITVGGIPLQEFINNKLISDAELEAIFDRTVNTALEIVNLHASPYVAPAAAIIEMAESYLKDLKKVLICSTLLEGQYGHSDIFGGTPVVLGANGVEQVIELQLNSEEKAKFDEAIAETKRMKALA
Calcium-dependent protein kinase 1 (Plasmodium falciparum (isolate 3D7)), sequence (P62344 whole entry, looked up): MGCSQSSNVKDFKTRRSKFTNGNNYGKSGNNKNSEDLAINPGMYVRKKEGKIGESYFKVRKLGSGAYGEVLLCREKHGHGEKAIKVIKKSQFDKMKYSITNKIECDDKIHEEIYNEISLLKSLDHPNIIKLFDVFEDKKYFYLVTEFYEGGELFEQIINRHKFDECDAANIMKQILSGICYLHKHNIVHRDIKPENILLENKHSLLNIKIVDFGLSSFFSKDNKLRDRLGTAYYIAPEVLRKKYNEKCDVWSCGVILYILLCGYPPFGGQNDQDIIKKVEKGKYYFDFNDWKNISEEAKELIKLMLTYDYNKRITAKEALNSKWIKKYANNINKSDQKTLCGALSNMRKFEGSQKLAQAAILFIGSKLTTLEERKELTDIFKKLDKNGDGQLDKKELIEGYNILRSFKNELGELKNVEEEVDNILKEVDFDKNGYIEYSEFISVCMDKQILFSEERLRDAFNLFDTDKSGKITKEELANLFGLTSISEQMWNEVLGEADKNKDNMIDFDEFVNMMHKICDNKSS
Protein kinase 7 (PK7), Plasmodium falciparum 3D7 (PF3D7_0213400), sequence (Q7YTF7 1-343): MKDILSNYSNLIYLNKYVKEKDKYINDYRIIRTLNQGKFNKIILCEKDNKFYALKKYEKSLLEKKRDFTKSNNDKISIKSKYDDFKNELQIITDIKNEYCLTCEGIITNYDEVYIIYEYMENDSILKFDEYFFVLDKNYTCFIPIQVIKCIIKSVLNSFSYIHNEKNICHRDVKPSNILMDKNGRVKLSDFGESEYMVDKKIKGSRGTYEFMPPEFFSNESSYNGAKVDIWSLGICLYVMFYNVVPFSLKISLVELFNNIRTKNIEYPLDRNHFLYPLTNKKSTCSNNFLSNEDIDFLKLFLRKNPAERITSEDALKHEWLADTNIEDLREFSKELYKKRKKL

The inhibition is the drop in the measured response relative to a control, in per cent. Consider `CC(C)(C)c1ccc(O)c(CNC2CCCCC2)c1`, for which the growth inhibition in test [1] was 98% (active); in test [4], 100% (active). For the same compound, the inhibition in test [2] was 5%; in test [3] it was -2%. The outcome in test [5], in test [6], in test [7] and in test [8] was inactive.
Regarding `Cc1noc(-c2ccccc2)c1NC(=O)N1CCN(CCCCCCNC(=O)/C=C/c2ccc(Cl)c(Cl)c2)CC1`, the growth inhibition in test [1] was 1%; in test [4], 95% (active). Further, the inhibition in test [2] is 6%; in test [3] it was 2%. The outcome in test [5], in test [6], in test [7] and in test [8] was inactive.
On to `Cc1c(Cl)cccc1S(=O)(=O)Nc1cccc(CCN2CCC(N3CCCCC3)CC2)c1`, for which the growth inhibition in test [1] is 82% (active); in test [4], 101% (active). Further, the inhibition in test [2] was 38%; in test [3], -1%. The result in test [5], in test [6], in test [7] and in test [8] was inactive.
`CN1CCN(CCCN(Cc2csc(-c3ccc(CNCc4ccccc4)cc3)n2)C(=O)Nc2ccc3ccccc3c2)CC1`: the growth inhibition in test [1] was 63% (active); in test [4], 94% (active). The figures for the inhibition in test [2] and in test [3] were 12% and 3%, respectively. For the same compound, the outcome in test [5], in test [6], in test [7] and in test [8] was inactive.
Take `O=C(/C=C/c1ccc(Cl)c(Cl)c1)NCCCCCN1CCCN(C(=O)Nc2ccc(OC(F)F)cc2)CC1`: the growth inhibition in test [1] is -4%; in test [4] it was 99% (active). Besides, the inhibition is 39% in test [2] and 3% in test [3]. Further, the outcome in test [5], in test [6], in test [7] and in test [8] was inactive.
As to `Cn1cnc2c(SCc3ccccc3OCc3ccccc3)ncnc21`, the growth inhibition in test [1] is 34%; in test [4], 86% (active). Besides, the inhibition was 6% in test [2] and -3% in test [3]. Besides, the result in test [5], in test [6], in test [7] and in test [8] was inactive.
For the compound `Cc1cccc(-c2ccc3c(c2)CC(NCc2cccc(-n4ccnc4)c2)C3)c1` (stereo not given), the figures for the growth inhibition in test [1] and in test [4] were 49% and 101% (active), respectively. For the same compound, the inhibition was 11% in test [2] and 0% in test [3]. Moreover, the outcome in test [5], in test [6], in test [7] and in test [8] was inactive.
In the case of `Cc1ccc(C(NC(=O)c2ccccc2)c2ccc3cccnc3c2O)cc1` (stereo not given), the growth inhibition in test [1] was 72% (active); in test [4] it was 92% (active). Moreover, the inhibition was 53% (active) in test [2] and 7% in test [3]. Moreover, the result in test [5], in test [6], in test [7] and in test [8] was inactive.
Turning to `Cc1cc(Nc2cccc(C(F)(F)F)c2)nc(N)n1`, the values for the growth inhibition in test [1] and in test [4] were 24% and 98% (active), respectively. In addition, the values for the inhibition in test [2] and in test [3] were 5% and 1%, respectively. The outcome in test [5], in test [6], in test [7] and in test [8] was inactive.
With `CN(C)c1ccc(-c2csc(C(=O)NCC3CCN(CC4CCCCC4)C3)c2)cc1` (stereo not given), the growth inhibition in test [1] was 28%; in test [4], 86% (active). For the same compound, the inhibition in test [2] is 35%; in test [3], 1%. Further, the result in test [5], in test [6], in test [7] and in test [8] was inactive.
Regarding `C[C@H](NC(=O)c1c(CN2CCC(N3CCCCC3)CC2)c(-c2ccccc2)nc2cc(O)ccc12)C1CCCCC1`, the growth inhibition is 72% (active) in test [1] and 99% (active) in test [4]. Moreover, the results for the inhibition in test [2] and in test [3] were 77% (active) and 0%, respectively. In addition, the result in test [5], in test [6], in test [7] and in test [8] was inactive.
As to `CCN(CCCN1CCCCC1)c1cc(C)nc(Nc2ccc(F)c(C(F)(F)F)c2)n1`, the growth inhibition in test [1] was 93% (active); in test [4] it was 100% (active). Moreover, the inhibition is 32% in test [2] and 0% in test [3]. Also, the outcome in test [5], in test [6], in test [7] and in test [8] was inactive.
For the compound `CCc1cccc(-n2c(=O)c3cccnc3n2CC(=O)NCc2ccccc2Cl)c1`, the growth inhibition was 19% in test [1] and 98% (active) in test [4]. The inhibition in test [2] was 25%; in test [3], -8%. Besides, the outcome in test [5], in test [6], in test [7] and in test [8] was inactive.
Take `O=C(NCC(NCCCNc1cc(=O)c2ccccc2[nH]1)c1cc(Br)cc(Br)c1)C1=CCCC1` (stereo not given): the growth inhibition is 48% in test [1] and 96% (active) in test [4]. The inhibition was -4% in test [2] and 7% in test [3]. Also, the result in test [5], in test [6], in test [7] and in test [8] was inactive.
As to `CCn1cnc2c(N3CCCC3=O)cc(C(=O)N[C@@H](Cc3ccccc3)[C@H](O)CNC3CCCCC3)cc21`, the growth inhibition is 94% (active) in test [1] and 98% (active) in test [4]. Further, the inhibition in test [2] was -2%; in test [3], -5%. Further, the outcome in test [5], in test [6], in test [7] and in test [8] was inactive.
Take `CCOCc1cnc(C)nc1CNC(=O)c1c(C)[nH]c2ccc(C)cc12`: the growth inhibition in test [1] was 65% (active); in test [4] it was 84% (active). Moreover, the inhibition in test [2] was 8%; in test [3] it was 3%. Besides, the result in test [5], in test [6], in test [7] and in test [8] was inactive.
On to `Oc1ccc(CCNc2nc(NCCCOc3cc(CN4CCCCC4)ccc3F)nc(N3CCNCC3)n2)cc1`, for which the growth inhibition in test [1] was -3%; in test [4] it was 101% (active). Also, the inhibition in test [2] was 30%; in test [3] it was -1%. In addition, the outcome in test [5], in test [6], in test [7] and in test [8] was inactive.
Turning to `CNC(=O)COc1ccc(Nc2nnc(-c3ccc(C)c(S(=O)(=O)NCC4CCCO4)c3)c3ccccc23)cc1` (stereo not given), the growth inhibition in test [1] was 68% (active); in test [4], 90% (active). Also, the inhibition in test [2] was -8%; in test [3], 0%. Further, the outcome in test [5], in test [6], in test [7] and in test [8] was inactive.
In the case of `CC(C)[C@H](NC(=O)c1ccc(O)c(-c2ccc(Cl)c(Cl)c2)c1)C(=O)NCCN(C)C`, the figures for the growth inhibition in test [1] and in test [4] were 1% and 92% (active), respectively. For the same compound, the inhibition in test [2] is -4%; in test [3] it was -3%. Besides, the outcome in test [5], in test [6], in test [7] and in test [8] was inactive.
For `CC(C)c1ccc(S(=O)(=O)Nc2cccc(CCN3CCC(N4CCCCC4)CC3)c2)cc1`, the growth inhibition in test [1] was 35%; in test [4], 101% (active). Moreover, the inhibition in test [2] is 37%; in test [3], 6%. Moreover, the result in test [5], in test [6], in test [7] and in test [8] was inactive.
